{"source": "PubChem BioAssay (NCI)", "note": "Compounds without any hit were thinned out: in the full panel of roughly 79,000, 15% have a hit. A number with no mark means an inactive call. Calls of active or inactive are those of the source. Rule as the data show it: active = growth inhibition above about 70%; inactive = the rest."}
{"test": "NCI Yeast Anticancer Drug Screen. Data for the mlh1 rad18 strain (AID 175)", "details": "S. cerevisiae mlh1 rad18 strain growth inhibition; at 5.0 µM (retest, dose inferred, filed as 0.5); active compounds read high", "procedure,_shortened": "(§1)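 Growth inhibition of the yeast strain was measured after compound exposure and expressed relative to vehicle-treated controls. The strain carries defined defects in DNA damage repair.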"}
{"smiles": "O=C1C(Cl)=C(N2C(=O)CCC2=O)C(=O)c2ccccc21", "growth inhibition": "72% (active)"}
{"smiles": "C/C(=N\\NC(=S)N1CCCC1)c1nc2ncccc2[nH]1", "growth inhibition": "12%"}
{"smiles": "Clc1ccc(CN2COc3c(cc(Cl)c4cccnc34)C2)cc1Cl", "growth inhibition": "13%"}
{"smiles": "Cc1cc(C)c2c(c1)sc1nncn12", "growth inhibition": "93% (active)"}
{"smiles": "O=[N+]([O-])C1=Cc2ccccc2S(=O)(=O)CC1", "growth inhibition": "21%"}
{"smiles": "O=C1CNCCCN2CCN(CCCNCC(=O)Nc3ccc(cc3)S(=O)(=O)c3ccc(cc3)NC(=O)CNCCCN3CCN(CCCNCC(=O)Nc4ccc(cc4)S(=O)(=O)c4ccc(cc4)N1)CC3)CC2", "growth inhibition": "-11%"}
{"smiles": "O=C(Nc1ccccc1-c1nn(CN2CCNCC2)c(=S)n(CN2CCNCC2)c1=O)C(F)(F)F", "growth inhibition": "-2%"}
{"smiles": "O=[N+]([O-])c1ccc(/C(=C\\c2ccccc2)Cn2ccnc2)cc1", "growth inhibition": "80% (active)"}
{"smiles": "Cc1ccc(S(=O)(=O)NNC2Oc3cc4c(cc3C(c3ccccc3O)C2C)OCO4)cc1", "note": "(stereo not drawn)", "growth inhibition": "22%"}
{"smiles": "CC1CCC(NCCOC(=O)c2ccc([N+](=O)[O-])cc2)CC1", "note": "(stereo not drawn)", "growth inhibition": "-3%"}
{"smiles": "Oc1cc(F)ccc1-c1ccc(F)cc1", "growth inhibition": "-6%"}
{"smiles": "Cn1c(=O)cc[nH]c1=O", "growth inhibition": "-5%"}
{"smiles": "CCOc1c(N=Nc2ccccc2OC)c(-c2ccccc2)nn1C(N)=S", "growth inhibition": "2%"}
{"smiles": "CS(C)=O.[Cl-].[Cl-].[NH-]CC(O)CN(Cc1ccccc1)CC(O)CN.[Pt]", "note": "(stereo not drawn)", "growth inhibition": "-13%"}
{"smiles": "Clc1ccc(C2=CCN3CC=C(c4ccc(Cl)cc4)C23)cc1", "growth inhibition": "18%"}
{"smiles": "CCOC(=O)C(Cc1cn(S(=O)(=O)c2ccccc2)c2ccccc12)(NC(C)=O)C(=O)OCC", "growth inhibition": "5%"}
{"smiles": "BrCC1(CBr)COC1", "growth inhibition": "2%"}
{"smiles": "O=C1CC(O)C=C1Nc1ccc(Cl)cc1", "note": "(stereo not drawn)", "growth inhibition": "0%"}
{"smiles": "COc1cc(NCCCCCNC(C)C)c2ncc(C)c(C)c2c1", "growth inhibition": "9%"}
{"smiles": "Cc1ccc(C(c2ccc(N(C)C)cc2)c2ccc(N(C)C)cc2)cc1", "growth inhibition": "98% (active)"}
{"smiles": "COc1ccc(OC)c2c1C=C[C@H](C1(C)SCCS1)C2C(C)=O", "note": "(stereo partly drawn)", "growth inhibition": "-13%"}
{"smiles": "CCOC(=O)c1cc2c(nc1NCc1ccc(OC)c(OC)c1)/C(=C/c1ccccc1)CCCC2", "growth inhibition": "58%"}
{"smiles": "N#Cc1ccccc1[N+](=O)[O-]", "growth inhibition": "4%"}
{"smiles": "O=C1c2cccc3cc4ccccc4c(c23)C(=O)N1CCCNCCNCCCN1C(=O)c2cccc3cc4ccccc4c(c23)C1=O", "growth inhibition": "94% (active)"}
{"smiles": "CC(=O)Oc1ccc(N=[N+]([O-])c2ccc(OC(C)=O)cc2)cc1", "growth inhibition": "-1%"}
{"smiles": "CCOCCNc1ncnc2c1cnn2C", "growth inhibition": "3%"}
{"smiles": "O=Cc1ccc(-c2nccc3c2[nH]c2ccccc23)o1", "growth inhibition": "21%"}
{"smiles": "O=c1oc2ccccc2c(O)c1C1=N/C(=N/N=C/c2ccc(Cl)cc2)SC1", "growth inhibition": "1%"}
{"smiles": "Cc1ccccc1Oc1ccccc1N", "growth inhibition": "-15%"}
{"smiles": "CCCCCCC(=O)Nc1ccc(OC(=O)CCCCCC)c(=O)cc1", "growth inhibition": "26%"}
{"smiles": "CC(=O)C(C(C)=O)C1C=CC=CC=C1", "growth inhibition": "-139%"}
{"smiles": "CC(=O)Nc1ccc(N=C2c3ccccc3-c3ccc(NC(C)=O)cc32)cc1", "growth inhibition": "-5%"}
{"smiles": "C/C=C1\\CC(C)(CC)C(C#N)(C#N)C(N)=C1C#N", "note": "(stereo not drawn)", "growth inhibition": "0%"}
{"smiles": "Cc1cc(Cc2ccc(Cl)cc2)ccc1O", "growth inhibition": "6%"}
{"smiles": "O=C1C=CC(=O)N1c1ccc(-c2nc3ccccc3o2)cc1", "growth inhibition": "82% (active)"}
{"smiles": "CCN(CC)CC(O)c1ccnc2c(O)cccc12", "note": "(stereo not drawn)", "growth inhibition": "1%"}
{"smiles": "Nc1ccc(O)c2c1C(=O)c1ccccc1C2O", "note": "(stereo not drawn)", "growth inhibition": "28%"}
{"smiles": "CC(=O)OC1CCC2(C)C(CCC3C4=CCC(C5COC(=O)C5)C4(C)CCC32)C1", "note": "(stereo not drawn)", "growth inhibition": "11%"}
{"smiles": "CCN(CC)CCOc1ccc(NC(=S)Nc2ccc(OCC(C)C)cc2)cc1", "growth inhibition": "46%"}
{"test": "NCI Yeast Anticancer Drug Screen. Data for the mlh1 rad18 strain (AID 175)", "details": "S. cerevisiae mlh1 rad18 strain growth inhibition; at 50.0 µM (retest, dose inferred, filed as 5.0); active compounds read high", "procedure,_shortened": "as §1"}
{"smiles": "O=C1C(Cl)=C(N2C(=O)CCC2=O)C(=O)c2ccccc21", "growth inhibition": "98% (active)"}
{"smiles": "C/C(=N\\NC(=S)N1CCCC1)c1nc2ncccc2[nH]1", "growth inhibition": "97% (active)"}
{"smiles": "Clc1ccc(CN2COc3c(cc(Cl)c4cccnc34)C2)cc1Cl", "growth inhibition": "96% (active)"}
{"smiles": "Cc1cc(C)c2c(c1)sc1nncn12", "growth inhibition": "97% (active)"}
{"smiles": "O=[N+]([O-])C1=Cc2ccccc2S(=O)(=O)CC1", "growth inhibition": "97% (active)"}
{"smiles": "O=C1CNCCCN2CCN(CCCNCC(=O)Nc3ccc(cc3)S(=O)(=O)c3ccc(cc3)NC(=O)CNCCCN3CCN(CCCNCC(=O)Nc4ccc(cc4)S(=O)(=O)c4ccc(cc4)N1)CC3)CC2", "growth inhibition": "99% (active)"}
{"smiles": "O=C(Nc1ccccc1-c1nn(CN2CCNCC2)c(=S)n(CN2CCNCC2)c1=O)C(F)(F)F", "growth inhibition": "14%"}
{"smiles": "O=[N+]([O-])c1ccc(/C(=C\\c2ccccc2)Cn2ccnc2)cc1", "growth inhibition": "92% (active)"}
{"smiles": "Cc1ccc(S(=O)(=O)NNC2Oc3cc4c(cc3C(c3ccccc3O)C2C)OCO4)cc1", "note": "(stereo not drawn)", "growth inhibition": "97% (active)"}
{"smiles": "CC1CCC(NCCOC(=O)c2ccc([N+](=O)[O-])cc2)CC1", "note": "(stereo not drawn)", "growth inhibition": "6%"}
{"smiles": "Oc1cc(F)ccc1-c1ccc(F)cc1", "growth inhibition": "98% (active)"}
{"smiles": "Cn1c(=O)cc[nH]c1=O", "growth inhibition": "1%"}
{"smiles": "CCOc1c(N=Nc2ccccc2OC)c(-c2ccccc2)nn1C(N)=S", "growth inhibition": "39%"}
{"smiles": "CS(C)=O.[Cl-].[Cl-].[NH-]CC(O)CN(Cc1ccccc1)CC(O)CN.[Pt]", "note": "(stereo not drawn)", "growth inhibition": "-4%"}
{"smiles": "Clc1ccc(C2=CCN3CC=C(c4ccc(Cl)cc4)C23)cc1", "growth inhibition": "39%"}
{"smiles": "CCOC(=O)C(Cc1cn(S(=O)(=O)c2ccccc2)c2ccccc12)(NC(C)=O)C(=O)OCC", "growth inhibition": "35%"}
{"smiles": "BrCC1(CBr)COC1", "growth inhibition": "87% (active)"}
{"smiles": "O=C1CC(O)C=C1Nc1ccc(Cl)cc1", "note": "(stereo not drawn)", "growth inhibition": "7%"}
{"smiles": "COc1cc(NCCCCCNC(C)C)c2ncc(C)c(C)c2c1", "growth inhibition": "27%"}
{"smiles": "Cc1ccc(C(c2ccc(N(C)C)cc2)c2ccc(N(C)C)cc2)cc1", "growth inhibition": "92% (active)"}
{"smiles": "COc1ccc(OC)c2c1C=C[C@H](C1(C)SCCS1)C2C(C)=O", "note": "(stereo partly drawn)", "growth inhibition": "92% (active)"}
{"smiles": "CCOC(=O)c1cc2c(nc1NCc1ccc(OC)c(OC)c1)/C(=C/c1ccccc1)CCCC2", "growth inhibition": "92% (active)"}
{"smiles": "N#Cc1ccccc1[N+](=O)[O-]", "growth inhibition": "93% (active)"}
{"smiles": "O=C1c2cccc3cc4ccccc4c(c23)C(=O)N1CCCNCCNCCCN1C(=O)c2cccc3cc4ccccc4c(c23)C1=O", "growth inhibition": "97% (active)"}
{"smiles": "CC(=O)Oc1ccc(N=[N+]([O-])c2ccc(OC(C)=O)cc2)cc1", "growth inhibition": "5%"}
{"smiles": "CCOCCNc1ncnc2c1cnn2C", "growth inhibition": "-1%"}
{"smiles": "O=Cc1ccc(-c2nccc3c2[nH]c2ccccc23)o1", "growth inhibition": "25%"}
{"smiles": "O=c1oc2ccccc2c(O)c1C1=N/C(=N/N=C/c2ccc(Cl)cc2)SC1", "growth inhibition": "97% (active)"}
{"smiles": "Cc1ccccc1Oc1ccccc1N", "growth inhibition": "39%"}
{"smiles": "CCCCCCC(=O)Nc1ccc(OC(=O)CCCCCC)c(=O)cc1", "growth inhibition": "99% (active)"}
{"smiles": "CC(=O)C(C(C)=O)C1C=CC=CC=C1", "growth inhibition": "92% (active)"}
{"smiles": "CC(=O)Nc1ccc(N=C2c3ccccc3-c3ccc(NC(C)=O)cc32)cc1", "growth inhibition": "59%"}
{"smiles": "C/C=C1\\CC(C)(CC)C(C#N)(C#N)C(N)=C1C#N", "note": "(stereo not drawn)", "growth inhibition": "-9%"}
{"smiles": "Cc1cc(Cc2ccc(Cl)cc2)ccc1O", "growth inhibition": "99% (active)"}
{"smiles": "O=C1C=CC(=O)N1c1ccc(-c2nc3ccccc3o2)cc1", "growth inhibition": "90% (active)"}
{"smiles": "CCN(CC)CC(O)c1ccnc2c(O)cccc12", "note": "(stereo not drawn)", "growth inhibition": "20%"}
{"smiles": "Nc1ccc(O)c2c1C(=O)c1ccccc1C2O", "note": "(stereo not drawn)", "growth inhibition": "98% (active)"}
{"smiles": "CC(=O)OC1CCC2(C)C(CCC3C4=CCC(C5COC(=O)C5)C4(C)CCC32)C1", "note": "(stereo not drawn)", "growth inhibition": "90% (active)"}
{"smiles": "CCN(CC)CCOc1ccc(NC(=S)Nc2ccc(OCC(C)C)cc2)cc1", "growth inhibition": "74% (active)"}
